Data from the emibetuzumab library of Makowski et al. (2022).
This is one part of the list. The hit rate among all sequences tested is not known here.

B1: VH:VL chains; a variant is named by its letters at X, in order (parent)
chain 1: QVQLVQSGAEVKKPGASVKVSCKASGYTFTDYXMHWVRQAPGQGLEWMGXVNPNXXXTTYNQKFEGRVTMTTDTSTSTAYMELRSLRSDDTAVYYCARXNXLDXWGQGTTVTVSS
chain 2: DIQMTQSPSSLSASVGDRVTITCSVSSSVSSIYLHWYQQKPGKAPKLLIYSTSNLASGVPSRFSGSGSGTDFTLTISSLQPEDFATYYCQVYSGYPLTFGGGTKVEIK

Variants of: B1
Test: yeast display scFab, FACS + sequencing
Conditions: with MET
Method in brief: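 For FACS, yeast displaying a heavy-chain CDR mutant scFab library were labelled with 1 nM HGFR-Fc and anti-Myc (PBSB, 1% milk, 3 h, room temperature), and the top 50% antigen-positive cells were gated. Input and round-3 sorted populations were deep sequenced in two replicates. The binding call was positive for sequences occurring in both antigen-positive samples and negative for sequences occurring only in input.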

**Q.** How did the antigen binding call turn out when YRRGGAAS was run?
**A.** Its antigen binding call is “binds”.

**Q.** VRRTSAAS was tested. Which antigen binding call did it give?
**A.** Its antigen binding call is “no binding”.

**Q.** VKGAGAAS was tested. Which antigen binding call did it give?
**A.** Its antigen binding call is “no binding”.

**Q.** For VRRGGAAS, which antigen binding call is on record?
**A.** The antigen binding call was “binds”.

**Q.** Which antigen binding call does the source give for FRRGGAAS here?
**A.** The antigen binding call was “binds”.

**Q.** With DEGGTAGA as the variant, how does the antigen binding call read?
**A.** Its antigen binding call is “no binding”.

**Q.** Which antigen binding call does the source give for YRRGGSWV here?
**A.** Its antigen binding call is “binds”.

**Q.** Which antigen binding call does the source give for YRRRGSLV here?
**A.** Its antigen binding call is “binds”.

**Q.** Which antigen binding call does the source give for FRRRGSLV here?
**A.** The antigen binding call was “binds”.

**Q.** How did the antigen binding call turn out when YRRRGYLV was run?
**A.** Its antigen binding call is “no binding”.

**Q.** For FGRRGAGV, which antigen binding call is on record?
**A.** Its antigen binding call is “no binding”.

**Q.** For YRRRGSVV, which antigen binding call is on record?
**A.** The antigen binding call was “binds”.

**Q.** Which antigen binding call does the source give for YGETGFWY here?
**A.** Its antigen binding call is “no binding”.

**Q.** Which antigen binding call does the source give for DKTKSDWV here?
**A.** Its antigen binding call is “no binding”.

**Q.** For VAREGDLA, which antigen binding call is on record?
**A.** The antigen binding call was “no binding”.

**Q.** How did the antigen binding call turn out when AARADDVY was run?
**A.** Its antigen binding call is “no binding”.

**Q.** For YRRRGAWV, which antigen binding call is on record?
**A.** The antigen binding call was “binds”.

**Q.** VRRRGSWV was tested. Which antigen binding call did it give?
**A.** The antigen binding call was “binds”.

**Q.** VTEEGSWV was tested. Which antigen binding call did it give?
**A.** The antigen binding call was “no binding”.

**Q.** For YRRRGSWV, which antigen binding call is on record?
**A.** The antigen binding call was “binds”.

**Q.** With VRGAGSWV as the variant, how does the antigen binding call read?
**A.** The antigen binding call was “no binding”.

**Q.** For VRRGGAWV, which antigen binding call is on record?
**A.** Its antigen binding call is “no binding”.

**Q.** YRRGGAWV was tested. Which antigen binding call did it give?
**A.** Its antigen binding call is “binds”.

**Q.** Which antigen binding call does the source give for DEGKDDVA here?
**A.** The antigen binding call was “no binding”.

**Q.** How did the antigen binding call turn out when DTGGGDAY was run?
**A.** Its antigen binding call is “no binding”.

**Q.** DTTEASLV was tested. Which antigen binding call did it give?
**A.** The antigen binding call was “no binding”.

**Q.** For FRGRDFVA, which antigen binding call is on record?
**A.** Its antigen binding call is “no binding”.

**Q.** For DRGRDDVA, which antigen binding call is on record?
**A.** Its antigen binding call is “no binding”.

**Q.** With FRGRDSVA as the variant, how does the antigen binding call read?
**A.** The antigen binding call was “binds”.

**Q.** With FRGRSSVA as the variant, how does the antigen binding call read?
**A.** The antigen binding call was “binds”.

**Q.** Which antigen binding call does the source give for DTGTSDLY here?
**A.** Its antigen binding call is “no binding”.

**Q.** For FARAGDWV, which antigen binding call is on record?
**A.** The antigen binding call was “no binding”.

**Q.** With FRARGAGV as the variant, how does the antigen binding call read?
**A.** Its antigen binding call is “binds”.

**Q.** Which antigen binding call does the source give for FRARGAGS here?
**A.** Its antigen binding call is “binds”.

**Q.** With FRAGGAGV as the variant, how does the antigen binding call read?
**A.** The antigen binding call was “binds”.

**Q.** Which antigen binding call does the source give for FEATAAGS here?
**A.** The antigen binding call was “no binding”.

**Q.** How did the antigen binding call turn out when VRAGDAGV was run?
**A.** The antigen binding call was “no binding”.

**Q.** With FEAGDDGV as the variant, how does the antigen binding call read?
**A.** Its antigen binding call is “no binding”.

**Q.** How did the antigen binding call turn out when FRAGGVGV was run?
**A.** The antigen binding call was “no binding”.

**Q.** How did the antigen binding call turn out when FRAGDAGV was run?
**A.** The antigen binding call was “binds”.

**Q.** With VKGRADWV as the variant, how does the antigen binding call read?
**A.** Its antigen binding call is “no binding”.

**Q.** Which antigen binding call does the source give for FRAGGSSV here?
**A.** The antigen binding call was “binds”.

**Q.** YRGRTAAY was tested. Which antigen binding call did it give?
**A.** Its antigen binding call is “binds”.

**Q.** With YRERAAGY as the variant, how does the antigen binding call read?
**A.** The antigen binding call was “binds”.

**Q.** YRGRTAAF was tested. Which antigen binding call did it give?
**A.** The antigen binding call was “binds”.

**Q.** For YRGRSAGY, which antigen binding call is on record?
**A.** The antigen binding call was “binds”.

**Q.** How did the antigen binding call turn out when SAGRSDLV chain 1 R67H was run?
**A.** Its antigen binding call is “no binding”.

**Q.** SEARSDWV was tested. Which antigen binding call did it give?
**A.** The antigen binding call was “no binding”.

**Q.** How did the antigen binding call turn out when AARADAGA was run?
**A.** The antigen binding call was “no binding”.

**Q.** YRGRTAAD was tested. Which antigen binding call did it give?
**A.** Its antigen binding call is “binds”.

**Q.** YRTRDAGY was tested. Which antigen binding call did it give?
**A.** The antigen binding call was “binds”.

**Q.** For YGKRDASY, which antigen binding call is on record?
**A.** Its antigen binding call is “no binding”.

**Q.** For YTKETAAD, which antigen binding call is on record?
**A.** The antigen binding call was “no binding”.

**Q.** YRTRDDLY was tested. Which antigen binding call did it give?
**A.** The antigen binding call was “no binding”.

**Q.** FKGRSASY was tested. Which antigen binding call did it give?
**A.** Its antigen binding call is “no binding”.

**Q.** How did the antigen binding call turn out when YRGRSASY was run?
**A.** The antigen binding call was “binds”.

**Q.** With YRGRSAAY as the variant, how does the antigen binding call read?
**A.** The antigen binding call was “binds”.

**Q.** With DKGGAVWT as the variant, how does the antigen binding call read?
**A.** The antigen binding call was “no binding”.

**Q.** With SEARSSSA as the variant, how does the antigen binding call read?
**A.** The antigen binding call was “no binding”.
